These results are taken from PubChem BioAssay (NCI).

About 83,000 compounds went through this panel and 20% of them were active in at least one assay; those are over-represented in the sample as a whole.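 Percent growth is the endpoint: 0 to 100 indicates growth inhibition (40 means 60% inhibition), 0 means no net growth, and negative values indicate cell death.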 Values without a mark were called inactive. Activity calls are given as the source filed them. How the source made its calls: active means growth percent below 10; inactive means the rest.

Holding throughout (experiment): NCI-60 one-dose screen, 48 h (100 = growth as untreated, 0 = no growth, -100 = all killed)
Holding throughout (conditions): 10 µM unless noted

The subject of test [1] is HCT-15 colon.
In test [2] the test system is HT29 colon.
Test [3] relates to SNB-75 CNS.
Test [4] deals with SNB-19 CNS.
Test [5] relates to U251 CNS.
The subject of test [6] is SK-MEL-5 melanoma.
Test [7] concerns UACC-62 melanoma.
The subject of test [8] is LOX IMVI melanoma.
Test [9] has as its system SK-MEL-28 melanoma.
Test [10] deals with SK-MEL-2 melanoma.
In test [11] the test system is EKVX NSCLC.
For test [12], the system named is SN12C renal.
Test [13] concerns UO-31 renal.
In test [14] the test system is TK-10 renal.
Test [15] relates to ACHN renal.
Test [16] concerns CAKI-1 renal.
The subject of test [17] is CCRF-CEM leukemia.
In test [18] the test system is MOLT-4 leukemia.
Test [19] concerns PC-3 prostate.
The subject of test [20] is A498 renal.

Regarding `COc1ccc(-c2cc(-c3ccc(Nc4nc(Nc5ccccc5)nc(Nc5ccc(Cl)cc5)n4)cc3)nc(N)n2)cc1`, the growth was 76.6% in test [1]; 52% in test [2]; 55.6% in test [3]; 68.7% in test [4]; 24.7% in test [5]; 60.7% in [6]. The growth was 58.8% in test [7]; 55% in test [8]; 84.8% in test [9]; 70.7% in [10]; 58.8% in [11]; 75% in [12]. Also, the growth in test [13] is 69%; in [14], 98%; in test [15], 74.6%; in test [16], 75.8%; in test [17] it was 27.1%; in test [18], 28.6%.
For the compound `C=C1C(=O)O[C@H]2[C@H]1CC/C(COC(=O)/C=C\C(=O)NCc1ccc(Cn3c(=O)sn(CCCI)c3=O)cc1)=C\CC[C@@]1(C)O[C@@H]21`, the growth in test [1] is -38% (active); in [2] it was -30.1% (active); in test [3], -63.9% (active); in test [4], 1.92% (active); in [5], -72% (active); in test [19] it was -70.6% (active). The growth in test [7] is -98.2% (active); in test [8] it was -83.2% (active); in [9], -94.7% (active); in test [10], -64.4% (active); in [11], -58.8% (active); in test [12], -90.8% (active). The growth in [13] is -100% (active); in [14], -79.3% (active); in [15], -100% (active); in test [16], -78.6% (active); in test [20], -17.6% (active); in [17], -21.1% (active). In addition, in [18], the growth was -30% (active).
For `N=c1ccn2c(n1)OC1C(O)C(CO)OC12` (stereo not given), the growth was 49.9% in [1]; 34.4% in test [2]; 11.4% in [3]; 44% in [4]; 37.7% in test [5]; 45.9% in [6]. The growth was 43.9% in [7]; 10.3% in test [8]; 53.3% in test [9]; 46.5% in test [10]; 85.5% in test [11]; 34.9% in test [12]. Further, the growth was -3.93% (active) in test [13]; 51.3% in test [14]; -15.9% (active) in test [15]; -14.4% (active) in [16]; 74.7% in test [20]; 108% in test [18].
`Cc1cn(C2CCCCC2)c(=O)[nH]c1=O`: the growth in test [1] was 99.2%; in test [2], 96%; in test [3], 94.4%; in test [4], 114%; in test [5], 108%; in test [6], 105%. Besides, the growth in test [7] was 109%; in test [8], 111%; in [9] it was 109%; in test [10], 127%; in test [11] it was 121%; in test [13], 99.8%. For the same compound, the growth in test [14] is 99.8%; in test [15], 103%; in [16] it was 119%; in [17], 117%; in test [18] it was 96.6%.
Consider `CCN(CC)CCOc1ccc(/C(=C(\C)c2ccc(F)c(OC)c2)c2ccc(Cl)cc2)cc1`, for which the growth was 2.58% (active) in [1]; 9.08% (active) in test [2]; 31.9% in test [3]; 8.37% (active) in [4]; 3.13% (active) in [5]; 14.8% in test [19]. The growth is -44.8% (active) in test [7]; -94.1% (active) in [8]; -64.6% (active) in test [9]; 67.7% in [10]; 56.4% in test [11]; 38% in test [12]. In addition, the growth in test [13] was 7.48% (active); in test [14], 49.5%; in test [15] it was 25.8%; in test [16] it was 17.1%; in test [20], 48.1%; in test [17], 13.9%. In addition, the growth in test [18] is -1.16% (active).
Consider `C=C1C(=O)O[C@H]2[C@H]1CC/C(COC(=O)/C=C\C(=O)NCc1ccc(Cn3c(=O)sn(-c4ccc(C#N)cc4)c3=O)cc1)=C\CC[C@@]1(C)O[C@@H]21`, for which the growth was -33.9% (active) in [1]; -13.2% (active) in [2]; -82.2% (active) in test [3]; -65% (active) in [4]; -66.4% (active) in test [5]; -62.4% (active) in test [19]. For the same compound, the growth in test [7] is -99.4% (active); in test [8] it was -86.8% (active); in test [9], -96.2% (active); in test [10], -64.9% (active); in [11] it was -56.9% (active); in [12] it was -93.8% (active). The growth in test [13] was -100% (active); in test [14] it was -85.1% (active); in [15], -100% (active); in test [16], -69.1% (active); in [20], -8.82% (active); in test [17], -18.1% (active). In test [18], the growth is -32.3% (active).
For `CCOC(=O)c1sc(-c2ccc(OS(=O)(=O)c3ccc(C(C)(C)C)cc3)c(C=O)c2)nc1C`, the growth is 12.5% in [1]; 19.7% in [2]; 22.9% in test [3]; 29.7% in test [4]; 26% in test [5]; 16.2% in test [19]. Besides, the growth is 46.1% in test [7]; 43.3% in test [8]; 81.9% in test [9]; 72.7% in test [10]; 40.2% in test [11]; 32.1% in [12]. Also, the growth in test [13] is 29.9%; in test [14], 55.8%; in test [15], 26.6%; in test [16], 20.5%; in test [20] it was 57%; in test [17], 29.9%. Besides, the growth in test [18] is 20.5%.
On to `COC1=CC(c2ccc[nH]2)=N/C1=C\c1[nH]c(C)c(C(=O)OCCn2cc(CCC[C@@H]3Cc4cc(O)ccc4C4CC[C@]5(C)[C@@H](O)CC[C@H]5C43)nn2)c1C` (stereo not given in full), for which the growth was 25% in [1]; 18.9% in [2]; 44.7% in [3]; 47.1% in test [5]; 50.4% in [19]; 88.2% in test [6]. Further, the growth in test [8] was -17% (active); in [9], 94.5%; in [10] it was 122%; in test [13], 44.7%; in [14], 96.9%; in test [15], 66.5%. Further, the growth in test [16] was 46.4%; in test [20], 49.6%; in [17], 36.8%; in [18], 62.1%.
